# Reference: PubChem BioAssay AID2732 (Emory University Molecular Libraries Screening Center, 2010)
# About 8,200 (3.7%) of roughly 220,000 compounds were called active. The full list was thinned out, with actives kept by preference. Unmarked numbers belong to inactive results.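 How the source made its calls: active means compounds that reduced the stress-induced luciferase reporter signal by more than about 70% of percent inhibition (limit read from the data); inactive means the rest.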
# Experiment: blockers of ER-stress CHOP reporter expression – cell-based, unfolded protein response, luciferase reporter, primary screen (AID 2732);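 further: 0% = tunicamycin plus vehicle and 100% = wells without tunicamycin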
# Conditions: CHO-K1 CHOP-promoter luciferase, tunicamycin-induced, 15-18 h; at 10 µM; active compounds read high
row,SMILES,inhibition
1,Cn1nccc1NC(=O)Nc1ccc(OC(F)(F)F)cc1,0.64%
2,Cc1ccc(OCC(=O)c2cc(C)n(Cc3ccco3)c2C)c([N+](=O)[O-])n1,31%
3,Cc1cc(OCCCCOc2ccc(C#N)cc2)ccc1[N+](=O)[O-],32.1%
4,CC1Cc2ccccc2N1S(=O)(=O)c1ccc(Cl)nc1 (centres undefined),9.84%
5,CCOC(=O)C1=C(C)Nc2nc3ccccc3n2C1c1cccs1 (centres undefined),18%
6,O=C(CCn1nnc2ccccc2c1=O)N[C@@H](Cc1c[nH]c2ccccc12)C(=O)O,5.85%
7,O=C1C=CC(=O)N1c1ccc(N2CCCCC2)cc1,94% (active)
8,Fc1ccc(-n2c(Cc3ccccc3)nnc2SCc2nc(-c3ccc(Cl)cc3)no2)cc1,82.2% (active)
9,Cc1nnsc1C(=O)NCc1c(F)cccc1Cl,15.1%
10,CCCNc1c(N)c(=O)c1=O,3.2%
11,C/C(=N/Nc1nc(-c2ccccc2)c(CC(=O)O)s1)c1ccccc1,-18.2%
12,Nc1cccc(S(=O)(=O)Nc2ccc(SC(F)F)cc2)c1,6.78%
13,Cn1c(=O)c2c(nc(NCc3ccccc3)n2CC(N)=O)n(C)c1=O,9.77%
14,CC(C)=NN1C(=O)c2ccccc2NC1(C)C,2.15%
15,CCOC(=O)NNc1cc(C(F)(F)F)ccn1,-10.6%
16,Cc1nc(-c2ccccc2)sc1-c1nnc(C2CC2)o1,-9.64%
17,CCCCc1nc(NCCN)c(C#N)c2c1CSC(C)(C)C2,101% (active)
18,Fc1ccc(N2CCN(Cc3cnc(Oc4ccc(Br)cc4)s3)CC2)cc1,21%
19,Cc1nc(Cl)c2oc3ccccc3c2n1,-37.5%
20,O=C(Cc1ccccc1)N1N=C(c2ccncc2)CC1(O)C(F)(F)F (centres undefined),4.37%
21,CNC(=O)C(NC(=O)c1ccccc1)=C(C)C,1.37%
22,Nc1nonc1-c1nc2ccccc2n1Cc1ccc(F)cc1,84.3% (active)
23,CC(C)(C)NC(=O)Cn1nnc(-c2ccccc2Cl)n1,2.55%
24,Cc1cc(C)cc(NS(=O)(=O)c2ccc(Oc3ncc(C(F)(F)F)cc3Cl)cc2)c1,90.3% (active)
25,CC(C)(C)CN1C(=O)C(=O)NC[C@H]1Cc1cccc2ccccc12,16.9%

row,SMILES,inhibition
1,CC(C)CCNC(=O)C1CCC(CNc2c(N3CCC(C)CC3)c(=O)c2=O)CC1 (centres undefined),1.09%
2,CS(=O)(=O)c1ccc2nc(NC(=O)c3ccc(N4CCCC4=O)cc3)sc2c1,-17%
3,Cc1cc(NC(=O)CCC(=O)N(c2cccc(F)c2)C(C(=O)NC2CCCC2)c2ccncc2)no1 (centres undefined),-6.58%
4,COc1ccccc1OCC(=O)O/N=C(\N)c1ccccn1,-9.1%
5,COc1ccc(CCN2C(=O)CC(N3CCC(C(N)=O)CC3)C2=O)cc1OC (centres undefined),-9.45%
6,CCOC(=O)CN(C(=O)COc1nc(C)cc(C)c1C#N)c1ccc(Cl)cc1,23.1%
7,Nc1c(Cl)cc(S(N)(=O)=O)cc1S(N)(=O)=O,4.35%
8,CC(=O)NCc1ccc(S(=O)(=O)NC2CCN(Cc3ccccc3)CC2)cc1,-10.7%
9,CCN1/C(=C/c2ccc3ccc(C)cc3[n+]2CC)Sc2ccccc21,73% (active)
10,N/C(=N\OC(=O)Nc1ccc(Cl)c(Cl)c1)c1ncc(C(F)(F)F)cc1Cl,87.9% (active)
11,COc1ccc2nc(NC(=O)NC3CCCCC3)sc2c1,26.1%
12,NC(=O)c1c(NC(=O)CSc2nnc(-c3ccco3)n2N)sc2c1CCCC2,22.2%
13,CCOC(=O)Cn1c(=O)oc2cc(S(=O)(=O)NCC3CCCO3)ccc21 (centres undefined),22.5%
14,O=C(CSc1nnc(-c2ccccn2)n1-c1ccccc1)Nc1ccc2c(c1)OCO2,14.5%
15,Cc1ccc(-c2nn(-c3ccccc3)cc2C(=O)Nc2cccc(S(=O)(=O)N3CCOCC3)c2)cc1,40%
16,CCOC(=O)/C(=C\c1ccc([N+](=O)[O-])cc1)C(=O)c1cc(C(C)=O)c(Nc2ccccc2)s1,112% (active)
17,Cc1cc(C(=O)NNS(=O)(=O)c2ccccc2C(F)(F)F)nn1C(C)(C)C,14.2%
18,CC(C)C(=O)N1CCN(c2nc(-c3ccccc3)c3c(c2C#N)CC(C)(C)OC3)CC1,26.8%
19,COc1ccc(-n2cnnc2SCC(=O)Nc2cccc([N+](=O)[O-])c2)cc1,5.96%
20,Cc1ccc(NS(=O)(=O)c2ccc(N/N=C/c3ccccc3OCC(=O)O)c([N+](=O)[O-])c2)c(C)c1,-8.85%
21,C=CCn1c(SCc2c(C)noc2C)nc2sc3c(c2c1=O)CCC(C)C3 (centres undefined),25.9%
22,COCCn1c(SCC(=O)c2[nH]c(C)c(C(C)=O)c2C)nc2ccccc2c1=O,-9.67%
23,CCOC(=O)COc1ccc([N+](=O)[O-])cc1,3.34%
24,COc1ccc(C(CCNCc2ccccc2F)c2ccc(F)cc2)cc1 (centres undefined),79.4% (active)
25,O=C(O)CCCCCCCCCC[n+]1ccccc1,-11.5%

row,SMILES,inhibition
1,O=c1c(-c2ccccc2)coc2c(CN3CCOCC3)c(O)ccc12,-10.6%
2,O=C(CN1CCN(S(=O)(=O)c2ccc(F)cc2)CC1)Nc1ccccc1F,14.5%
3,O=C(C[n+]1cc(-c2ccc(Cl)c(Cl)c2)n2c1CCC2)c1cccs1,-8.35%
4,CC1(C)C2CCC1(C)C(OC(=O)c1ccc(O)cc1)C2 (centres undefined),77.6% (active)
5,CC(C)C(c1nnnn1CCc1ccccc1)N1CCN(C(=O)c2ccco2)CC1 (centres undefined),-7.76%
6,Cc1ccc(-c2csc(SCC(=O)Nc3cc(C)on3)n2)cc1,32.5%
7,CCOC(=O)c1ccc(NC(=O)c2nc[nH]c2C(=O)NCc2ccccc2)cc1,94.5% (active)
8,O=C(NN1C(=O)C2C(C1=O)C1C=CC2C12CC2)c1ccccc1Cl (centres undefined),3.92%
9,O=C(CCCN1C(=O)/C(=C\c2ccco2)SC1=S)Nc1cccc2ccccc12,73.2% (active)
10,COCCN1C2=C(COC(C)(C)C2)C(=S)NC1c1ccccc1 (centres undefined),12.9%
11,Clc1ccc(CSc2nnc3c(n2)[nH]c2ccccc23)cc1,10.8%
12,CCOC(=O)c1nnn(-c2nonc2OC)c1-c1ccccc1,24.9%
13,Cc1ccc2nc(-c3ccc(SCC(=O)Nc4cc(C)on4)nc3)[nH]c2c1,91.1% (active)
14,CCn1c(CN2C(=O)CSc3ccccc32)n[nH]c1=S,11.5%
15,CN(C)S(=O)(=O)c1ccc(C(=O)NCC(C)(C)N2CCOCC2)cc1,-18.3%
16,c1csc(-c2nnc(COc3ncnc4sccc34)o2)c1,4.38%
17,Cc1ccc(NNC(=O)c2cccs2)cc1Cl,-7.82%
18,C=CCSC(CC)(CC)C(N)=O,4.32%
19,CC(C)(C)C(=O)NC(NC(=S)Nc1ccc(S(N)(=O)=O)cc1)C(Cl)(Cl)Cl (centres undefined),-6.4%
20,O=C(Nc1nnc(SCc2c(Cl)cccc2Cl)s1)c1cccc([N+](=O)[O-])c1,30.6%
21,O=C(NNc1ccccc1Cl)C(O)(c1cccc(C(F)(F)F)c1)c1cccc(C(F)(F)F)c1,100% (active)
22,COC(=O)C1NN=C(C(=O)c2ccc(Br)cc2)C1c1cccc(Br)c1 (centres undefined),75.1% (active)
23,CNC(=O)c1nnc(Cc2ccc(Cl)cc2)o1,84.2% (active)
24,Cn1c(C(=O)O)ccc1S(=O)(=O)N(Cc1ccccc1)Cc1ccccc1,2.64%
25,S=c1[nH]nc(-c2ccco2)n1/N=C/c1ccccc1,13.8%

row,SMILES,inhibition
1,CC(C)(C)c1ccc(C(=O)NCCn2c(N)c(C#N)c3nc4ccccc4nc32)cc1,86.5% (active)
2,CNc1nnc(-c2ccco2)s1,7.19%
3,C/C(=N/NC(=O)CC(=O)N/N=C(\C)c1ccc([N+](=O)[O-])cc1)c1ccc([N+](=O)[O-])cc1,-0.51%
4,Cc1nc(CNS(=O)(=O)c2cc([N+](=O)[O-])ccc2C)cs1,24.2%
5,CCC(=O)c1ccc(OCC(=O)Nc2ccc3nc(C)sc3c2)cc1,0.17%
6,O=[N+]([O-])c1cccc(-c2nnc3c4ccccc4c4ccccc4n23)c1,96.5% (active)
7,O=C1N/C(=N\N=C\c2ccco2)SC1Cc1ccc(F)cc1 (centres undefined),2.81%
8,Cc1cccc(C(=O)NNC(=O)c2cccc([N+](=O)[O-])c2)c1,3.14%
9,CCOC(=O)CN(C(=O)COc1nc(-c2ccccc2)cc(C)c1C#N)c1ccc(F)cc1,5.71%
10,C=CCN(C(=O)Nc1ccc2c(c1)nc(C)n2C)c1ccccc1,-18.2%
11,Cc1ccc(-n2c(SCC(=O)Nc3ccc4c(c3)OCO4)nnc2-c2ccoc2C)cc1,79.8% (active)
12,Cc1ccccc1NC(=O)Nc1ccccc1N1CCCCC1,28.6%
13,CCOC(=O)C1=C(C)NC(C)=C(C(=O)OCC)C1c1ccccn1,-2.49%
14,O=C(/C=C/c1ccc(F)cc1)Nc1cccc(S(=O)(=O)Nc2cccc(C(F)(F)F)c2)c1,103% (active)
15,CCC(C)NC(=O)CN(C1CCCCC1)S(C)(=O)=O (centres undefined),5.15%
16,CCCCCCNS(=O)(=O)c1ccccc1Br,16.4%
17,CCNCc1cc2cc(C)ccc2[nH]c1=O,-7.23%
18,O=[N+]([O-])c1cc(Br)c(O)c(/C=N/Nc2nc3ccccc3s2)c1,17.5%
19,CC(C)Nc1ncnc2c1nnn2Cc1ccccc1,21.7%
20,CCOc1ccc(N=Cc2c(O)n(-c3cccc(C)n3)c(=O)c3ccccc23)cc1,-5.5%
21,Cc1cc(N2CCN(c3ccc(F)cc3)CC2)n2ncnc2n1,1.35%
22,Cc1nc(NCc2ccccc2)c(C(N)=O)c2c1COC(C)(C)C2,-8.11%
23,Cc1ccc2c(c1)C(c1ccccc1)N(C(=O)c1ccc(S(=O)(=O)N3CCOCC3)cc1)CC(=O)N2 (centres undefined),18%
24,CCCCCCOC(=O)NCC(O)c1ccccc1 (centres undefined),1.35%
